The supplement of paper PMC9477273

Each compound was assayed on DRIVER-selected RNA biosensor (aptazyme) pool (assay: maximum fold change of ribozyme cleavage across biosensor pool versus no-compound control; higher = stronger biosensor response (ligand inhibits cleavage)). Conditions: 10 µM.
Method: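 CleaveSeq: a pool of resynthesized hammerhead-ribozyme RNA biosensors (sTRSV scaffold with randomized loops, 1,730 sequences) was T7-transcribed at 37 °C for 15-30 min with a single compound at 10 µM. Cleaved and uncleaved products were counted by NGS, and fold change of cleavage was computed against the DMSO-only condition. The value is the maximum fold change of cleavage over all biosensors in the pool. About 255 compounds were tested individually.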
`Cc1ccc(CNC(=O)CN2CC(c3ccccc3)CC2=O)cc1` (centres undefined) was tested, and the maximum fold change was 3.05. With `O=C(Cn1cnc2sc3c(c2c1=O)CCCC3)NCCCC(=O)N1CCC2(CC1)OCCO2` the maximum fold change was 2.67. Work on `O=Cc1cn(Cc2ccc(F)cc2Cl)c2ccccc12` yielded a maximum fold change of 3. Compound `CN1CCN(Cc2csc3c2CCCC3)CC1` has a maximum fold change of 3.66.
